# ABHD5-PLIN5 inh – ABHD5-PLIN5 protein interaction inhibition; inhibition, % at 4 µM; Q00G26+Q8WTS1; Split G. princeps luciferase complementation, luminescence, 4 h; 360,000 tested, 0.78% active; AID 602281;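 active = inhibition above the mean inhibition across every tested compound plus 3 SD, cut at about 22% in these data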;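 note: 0% = DMSO only wells and the 100% control is not disclosed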
# CF NFkB block – blocks PAF-induced NF-kB reporter in cystic fibrosis cells; inhibition, % at 5 µM; KKLEB NF-kB-GFP reporter, GFP fluorescence overnight; 360,000 tested, 0.86% active;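 active = at least 50% inhibition at 5 µM, scaled per plate between neutral and stimulator controls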;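 note: PAF is a Pseudomonas aeruginosa culture filtrate used as stimulus; plate controls were PAF-stimulated DMSO wells for no effect and unstimulated DMSO wells for full effect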
# Mdm2 MdmX PPI – disrupts the human Mdm2-MdmX interaction | O15151+Q00987 | SaOS-2 split-luciferase Mdm2/MdmX complementation, luminescence | inhibition, % at 8 µM | 330,000 tested, 3% active | AID 485346;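 active = inhibition of at least 50% at 8 µM in the primary screen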
# Target sequence (O15151 whole entry, looked up): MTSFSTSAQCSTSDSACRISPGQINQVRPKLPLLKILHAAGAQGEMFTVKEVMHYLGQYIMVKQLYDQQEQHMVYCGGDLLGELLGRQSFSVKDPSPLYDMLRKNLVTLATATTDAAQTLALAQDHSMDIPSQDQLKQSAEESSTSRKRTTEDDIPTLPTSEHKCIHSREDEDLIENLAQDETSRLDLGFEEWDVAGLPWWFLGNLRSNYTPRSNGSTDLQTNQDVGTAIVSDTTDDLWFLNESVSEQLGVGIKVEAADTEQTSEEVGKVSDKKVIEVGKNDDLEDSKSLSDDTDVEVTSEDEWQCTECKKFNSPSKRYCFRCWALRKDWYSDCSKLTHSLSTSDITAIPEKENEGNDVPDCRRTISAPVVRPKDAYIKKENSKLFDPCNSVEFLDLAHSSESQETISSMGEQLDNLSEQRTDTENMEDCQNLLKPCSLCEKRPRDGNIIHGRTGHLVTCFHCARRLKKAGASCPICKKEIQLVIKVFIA
# Target sequence (Q00987 whole entry, looked up): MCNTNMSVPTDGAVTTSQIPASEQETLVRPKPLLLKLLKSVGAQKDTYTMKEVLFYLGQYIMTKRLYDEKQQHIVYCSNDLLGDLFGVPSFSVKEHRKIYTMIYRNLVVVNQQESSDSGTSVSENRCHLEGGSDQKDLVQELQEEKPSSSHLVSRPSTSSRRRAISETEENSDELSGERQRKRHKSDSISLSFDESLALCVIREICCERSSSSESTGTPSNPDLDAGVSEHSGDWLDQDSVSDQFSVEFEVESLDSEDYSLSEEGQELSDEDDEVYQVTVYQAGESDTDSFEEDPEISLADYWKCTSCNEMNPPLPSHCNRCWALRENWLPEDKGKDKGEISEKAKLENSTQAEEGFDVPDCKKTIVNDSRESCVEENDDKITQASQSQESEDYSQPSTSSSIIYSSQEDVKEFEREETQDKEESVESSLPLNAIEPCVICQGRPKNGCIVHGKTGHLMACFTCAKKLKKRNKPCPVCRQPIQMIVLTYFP
# Peg3 prom inh – inhibitors of Peg3 promoter. 360,000 tested, 1.7% active. inhibition, % at 20 µM. AID 588405. HeLa PEG-Prom luciferase reporter, luminescence, overnight;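 active = inhibition of at least 50% at 20 µM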
# HIF-2a inh – blocks HIF-2a reporter activity; 786-0 RCC cells HIF-2a reporter, luciferase luminescence, overnight; inhibition, % at 18.8 µM; 360,000 tested, 0.72% active;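 active = inhibition of the luminescence signal of 40% or more relative to plate controls, in a single-dose primary screen at 18.75 µM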
# KKLEB cytotox – counter-screen for CF NF-kB inhibitors: cytotoxicity. KKLEB CF airway cells viability, ATPlite luminescence, overnight; active compounds read low; cells stimulated with P. aeruginosa culture filtrate. activity change (cytotoxicity), % at 5 µM. 360,000 tested, 0.36% active. AID 602141;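 active = corrected activity change at or below -50% at 5 µM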
# Mdm2-MdmX conf – confirmation of human Mdm2/MdmX interaction inhibitors; shares compounds with Mdm2 MdmX PPI; Mdm2-MdmX binding, luminescent assay; inhibition, % at 8 µM; 10,000 tested, 55% active; in the data active = inhibition above about 40%
# FLuc counter – full-length luciferase inhibition in Mdm2/MdmX counter-screen; SaOS-2 full-length luciferase counterscreen, luminescence; 6,200 tested, 77% active; AID 504607; inhibition, % at 8 µM; shares compounds with Mdm2 MdmX PPI;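 active = mean inhibition at 8 µM reaching about 37%, which flags the compound as non-specific, limit read from the data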;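 note: p53-null SaOS-2 cells with luciferase driven by a doxycycline-inducible promoter; compound on cells about two nights before reading with doxycycline added after day one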
# An asterisk follows results filed as active; nt = not tested or not shown. Only some compounds are listed: those with a hit (about 4.6% of all), similar ones and a draw of the others.
SMILES,ABHD5-PLIN5 inh,CF NFkB block,Mdm2 MdmX PPI,Peg3 prom inh,HIF-2a inh,KKLEB cytotox,Mdm2-MdmX conf,others
Cc1cccn2c(CN[C@H]3CCCCNC3=O)c(C(=O)N3CCOCC3)nc12,1,-5,-1,3,20,10,nt,
Cc1cc2cc3c(=O)[nH]c(=O)[nH]c3nc2cc1C,nt,nt,53*,nt,nt,nt,17,
O=[N+]([O-])c1cc([N+](=O)[O-])c(Oc2cccnc2Br)cc1NN1CCCCC1,-1,4,56*,19,13,-10,13,
CCOC(=O)C1CCCN(C(=O)c2ccc(F)c(Cl)c2)CC1 (configuration not stated),-3,2,nt,1,5,-4,nt,
Fc1ccccc1/C=N/Nc1nc(-c2ccccn2)nc2ccccc12,nt,nt,82*,nt,nt,nt,78*,FLuc counter=57*
CCCNC(C)C(=O)Nc1c(C)csc1C(=O)OC (configuration not stated),2,-15,12,-8,5,9,nt,
CCOc1ccc(-c2nnn(CC(=O)NCc3ccc(OC)cc3)n2)cc1OCC,4,16,62*,28,3,1,16,
Cc1ccc(N/C(N)=N/c2nc(C)cc(N3CCCCC3)n2)c(C)c1,8,20,78*,91*,-32,-22,40*,FLuc counter=67*
COc1ccc(NC(=O)COc2ccc(Br)cc2)c(OC)c1,-7,13,11,-72,-79,6,nt,
CN[C@H]1CC[C@@H](c2ccc(Cl)c(Cl)c2)c2ccccc21,11,8,69*,95*,-27,nt,16,
Cc1ccc(C(=O)Nc2ccccc2SCC2CSc3nc4ccccc4c(=O)n32)cc1 (configuration not stated),8,10,70*,-7,-23,0,47*,FLuc counter=55*
CCCCNc1c(-c2cccc(-c3cc(C(C)=O)cs3)c2)nc2ccc(C)cn12,0,83*,81*,62*,-174,-93*,58*,FLuc counter=60*
C[C@H](CO)N1C[C@H](C)[C@@H](CN(C)S(=O)(=O)c2cccc(C#N)c2)OCc2cn(nn2)CCCC1=O,5,-7,nt,0,6,-1,nt,
Cc1nc(Nc2ccc(Cl)c(Cl)c2)sc1C(=O)Nc1ccccc1,-14,9,52*,-43,-173,1,6,
CCOc1ccc(CCNC(=O)COC(=O)C2=NNC(=O)CC2)cc1OCC,3,23,5,-8,5,4,nt,
CC(=NNC(=S)N1CCCCC1)c1ccccn1,-14,-18,nt,-14,-88,-4,nt,
CCOc1ccc2[nH]c3c(N4CCc5ccccc5C4)ncnc3c2c1,16,2,57*,34,-24,-2,59*,FLuc counter=36
CC(NC(=O)c1cccc(N(C)C)c1)c1ccc(-n2ccnc2)cc1 (configuration not stated),13,2,3,9,-11,5,nt,
CC(C)c1ccc(/C=C/C(=O)Nc2nc3ccc([N+](=O)[O-])cc3s2)cc1,3,-3,56*,15,-2,-5,16,
O=C(CSc1n[nH]c(-c2cccs2)n1)NCCc1ccccc1,-4,6,17,15,-1,-3,nt,
CN(c1cccc(NC(=O)CN2C(=O)c3ccccc3S2(=O)=O)c1)S(C)(=O)=O,6,4,51*,14,2,8,39,FLuc counter=82*
